From the supplement of paper PMC11732987, “Enantioselective OTUD7B fragment discovery through chemoproteomics screening and high-throughput optimisation” (Communications Chemistry, 2025)
Unmarked numbers belong to inactive results.

What was measured:
Assay in all cases: log2 ratio of Biotin-Ahx-Ub-VS probe labelling (fragment/DMSO); higher = less target engagement (more negative = stronger competition), active = hit call of the paper (q ≤ 0.05, log2 ratio ≤ -1)
Conditions in all cases: compound concentration: 200 uM; treatment time: 3 h
[1] = target: T1, OTUD6B (UniProt Q8N6M0)
T1 sequence (whole entry): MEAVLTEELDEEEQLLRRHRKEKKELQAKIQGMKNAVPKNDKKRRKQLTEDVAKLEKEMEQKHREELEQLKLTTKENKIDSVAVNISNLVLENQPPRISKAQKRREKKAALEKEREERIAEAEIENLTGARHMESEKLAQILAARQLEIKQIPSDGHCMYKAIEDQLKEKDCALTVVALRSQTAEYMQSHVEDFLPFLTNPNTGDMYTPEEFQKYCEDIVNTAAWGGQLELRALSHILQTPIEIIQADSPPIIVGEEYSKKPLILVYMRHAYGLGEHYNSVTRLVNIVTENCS
In short: (§1)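 HEK293T lysate, 495 µg per sample in Tris/CHAPS/IGEPAL buffer with protease inhibitors, was treated in triplicate with fragment at 200 µM or vehicle for 3 h and then with Biotin-Ahx-Ub-VS at 0.5 µM final for 1 h. Labelled DUBs were NeutrAvidin-enriched, digested with LysC and trypsin, and run by diaPASEF LC-MS/MS. Spectronaut label-free quantities were global-median-normalised, and values are average log2 fragment/vehicle ratios by unpaired t-test on proteins with ≥2 unique peptides.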

[2] = target: T2, OTUD7B (UniProt Q6GQQ9)
T2 sequence (whole entry): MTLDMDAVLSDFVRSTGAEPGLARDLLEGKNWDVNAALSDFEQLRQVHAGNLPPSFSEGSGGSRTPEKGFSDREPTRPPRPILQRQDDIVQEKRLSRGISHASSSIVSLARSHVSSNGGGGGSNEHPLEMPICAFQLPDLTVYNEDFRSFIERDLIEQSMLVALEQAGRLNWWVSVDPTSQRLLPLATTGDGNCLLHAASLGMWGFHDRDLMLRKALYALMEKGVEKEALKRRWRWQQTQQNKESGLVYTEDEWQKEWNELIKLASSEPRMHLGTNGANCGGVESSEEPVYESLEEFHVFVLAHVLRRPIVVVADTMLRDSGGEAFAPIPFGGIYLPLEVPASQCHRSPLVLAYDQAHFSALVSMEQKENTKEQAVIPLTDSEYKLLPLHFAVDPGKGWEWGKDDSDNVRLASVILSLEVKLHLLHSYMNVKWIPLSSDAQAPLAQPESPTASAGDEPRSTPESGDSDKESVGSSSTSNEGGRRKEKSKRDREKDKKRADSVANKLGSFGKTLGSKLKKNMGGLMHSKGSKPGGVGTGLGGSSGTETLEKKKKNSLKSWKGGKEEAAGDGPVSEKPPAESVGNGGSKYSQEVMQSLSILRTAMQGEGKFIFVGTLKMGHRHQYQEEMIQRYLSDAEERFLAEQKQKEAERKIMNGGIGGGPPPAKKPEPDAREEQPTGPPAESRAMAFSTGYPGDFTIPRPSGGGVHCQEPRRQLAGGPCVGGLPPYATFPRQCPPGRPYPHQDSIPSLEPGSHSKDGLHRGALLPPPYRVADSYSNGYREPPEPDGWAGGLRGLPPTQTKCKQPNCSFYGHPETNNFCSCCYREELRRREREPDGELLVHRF
In short: as §1

[3] = target: PRPF8 (UniProt Q6P2Q9)
In short: as §1

[4] = target: T3, PSMD7 (UniProt P51665)
T3 sequence (whole entry): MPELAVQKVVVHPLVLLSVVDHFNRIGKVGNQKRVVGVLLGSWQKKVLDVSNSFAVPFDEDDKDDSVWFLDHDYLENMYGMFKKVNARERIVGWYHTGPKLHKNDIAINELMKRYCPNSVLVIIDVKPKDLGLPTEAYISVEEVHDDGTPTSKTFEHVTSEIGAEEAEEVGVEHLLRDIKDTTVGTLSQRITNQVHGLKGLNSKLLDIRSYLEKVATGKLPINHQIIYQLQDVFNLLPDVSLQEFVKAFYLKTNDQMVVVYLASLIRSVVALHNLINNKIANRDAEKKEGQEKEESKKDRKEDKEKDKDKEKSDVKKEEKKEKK
In short: as §1

[5] = target: UCHL1 (UniProt P09936)
UCHL1, sequence (P09936 whole entry, looked up): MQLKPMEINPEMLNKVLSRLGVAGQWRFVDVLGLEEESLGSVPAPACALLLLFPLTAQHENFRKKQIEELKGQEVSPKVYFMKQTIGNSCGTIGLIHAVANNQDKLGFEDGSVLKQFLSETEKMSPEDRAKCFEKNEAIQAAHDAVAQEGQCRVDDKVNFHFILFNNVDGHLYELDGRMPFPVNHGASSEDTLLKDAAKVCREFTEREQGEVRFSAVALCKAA
In short: as §1

[6] = target: T4, UCHL3 (UniProt P15374)
T4 sequence (whole entry): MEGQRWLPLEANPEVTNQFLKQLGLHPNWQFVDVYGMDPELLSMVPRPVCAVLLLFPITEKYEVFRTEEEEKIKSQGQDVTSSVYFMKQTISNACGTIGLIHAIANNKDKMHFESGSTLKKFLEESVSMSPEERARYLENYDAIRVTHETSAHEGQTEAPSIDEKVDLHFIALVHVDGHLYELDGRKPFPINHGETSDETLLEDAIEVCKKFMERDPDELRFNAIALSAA
In short: as §1

[7] = target: T5, UCHL5 (UniProt Q9Y5K5)
T5 sequence (whole entry): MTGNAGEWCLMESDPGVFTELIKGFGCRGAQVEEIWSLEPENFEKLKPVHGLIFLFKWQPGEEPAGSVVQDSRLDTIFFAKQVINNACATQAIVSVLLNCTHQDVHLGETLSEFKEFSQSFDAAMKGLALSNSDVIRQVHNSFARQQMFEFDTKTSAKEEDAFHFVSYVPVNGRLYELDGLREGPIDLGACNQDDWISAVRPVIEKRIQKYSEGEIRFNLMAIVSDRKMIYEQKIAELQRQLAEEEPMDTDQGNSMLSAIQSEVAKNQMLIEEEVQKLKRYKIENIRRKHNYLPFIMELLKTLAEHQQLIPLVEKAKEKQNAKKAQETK
In short: as §1

[8] = target: USP10 (UniProt Q14694)
USP10, sequence (Q14694 whole entry): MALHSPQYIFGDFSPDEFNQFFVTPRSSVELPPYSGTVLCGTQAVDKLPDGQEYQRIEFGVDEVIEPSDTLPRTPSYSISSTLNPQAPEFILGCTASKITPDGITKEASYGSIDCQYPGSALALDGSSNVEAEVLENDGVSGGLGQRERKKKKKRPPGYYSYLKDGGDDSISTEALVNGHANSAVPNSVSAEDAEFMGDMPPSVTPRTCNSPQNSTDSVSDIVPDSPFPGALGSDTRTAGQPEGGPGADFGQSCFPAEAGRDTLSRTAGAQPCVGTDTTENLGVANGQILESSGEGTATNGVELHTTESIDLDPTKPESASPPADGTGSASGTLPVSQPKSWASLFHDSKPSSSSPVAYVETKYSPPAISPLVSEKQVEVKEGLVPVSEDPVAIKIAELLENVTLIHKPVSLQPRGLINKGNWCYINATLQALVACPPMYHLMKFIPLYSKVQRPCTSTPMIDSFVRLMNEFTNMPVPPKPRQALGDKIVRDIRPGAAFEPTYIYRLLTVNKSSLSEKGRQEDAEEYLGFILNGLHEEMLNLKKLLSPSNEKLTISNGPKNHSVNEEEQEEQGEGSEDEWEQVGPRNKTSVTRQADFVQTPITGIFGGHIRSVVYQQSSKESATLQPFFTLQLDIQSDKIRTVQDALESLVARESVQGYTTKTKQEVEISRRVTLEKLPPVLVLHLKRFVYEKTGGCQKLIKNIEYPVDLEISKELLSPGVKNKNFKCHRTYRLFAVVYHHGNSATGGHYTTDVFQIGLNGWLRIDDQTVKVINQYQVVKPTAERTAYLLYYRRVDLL
In short: as §1

[9] = target: T6, USP15 (UniProt Q9Y4E8)
T6 sequence (whole entry): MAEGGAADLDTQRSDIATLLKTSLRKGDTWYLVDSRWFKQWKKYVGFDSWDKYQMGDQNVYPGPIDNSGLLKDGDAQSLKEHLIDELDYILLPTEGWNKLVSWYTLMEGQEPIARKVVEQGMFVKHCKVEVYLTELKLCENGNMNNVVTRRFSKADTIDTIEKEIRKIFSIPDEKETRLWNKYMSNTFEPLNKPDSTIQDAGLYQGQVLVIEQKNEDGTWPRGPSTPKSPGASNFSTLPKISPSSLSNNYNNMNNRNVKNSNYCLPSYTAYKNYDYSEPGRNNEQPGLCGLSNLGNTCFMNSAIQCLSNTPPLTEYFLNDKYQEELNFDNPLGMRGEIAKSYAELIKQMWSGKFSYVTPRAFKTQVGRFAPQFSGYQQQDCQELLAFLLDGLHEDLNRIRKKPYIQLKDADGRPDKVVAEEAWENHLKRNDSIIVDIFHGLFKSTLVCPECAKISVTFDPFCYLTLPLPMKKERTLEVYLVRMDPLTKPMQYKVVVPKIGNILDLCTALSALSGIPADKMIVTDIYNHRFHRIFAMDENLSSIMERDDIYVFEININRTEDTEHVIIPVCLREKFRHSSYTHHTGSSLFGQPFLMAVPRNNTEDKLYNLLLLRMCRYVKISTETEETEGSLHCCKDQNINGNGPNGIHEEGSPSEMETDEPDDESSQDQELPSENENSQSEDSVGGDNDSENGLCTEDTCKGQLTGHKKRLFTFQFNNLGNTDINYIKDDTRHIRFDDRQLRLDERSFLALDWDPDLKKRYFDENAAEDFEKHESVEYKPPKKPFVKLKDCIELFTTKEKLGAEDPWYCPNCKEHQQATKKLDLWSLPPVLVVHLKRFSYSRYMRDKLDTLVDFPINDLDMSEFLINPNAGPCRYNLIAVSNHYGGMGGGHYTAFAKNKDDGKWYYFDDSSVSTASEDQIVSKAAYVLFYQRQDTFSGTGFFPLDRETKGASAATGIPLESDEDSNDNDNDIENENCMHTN
In short: as §1

[10] = target: USP16 (UniProt Q9Y5T5)
USP16, sequence (Q9Y5T5 whole entry, looked up): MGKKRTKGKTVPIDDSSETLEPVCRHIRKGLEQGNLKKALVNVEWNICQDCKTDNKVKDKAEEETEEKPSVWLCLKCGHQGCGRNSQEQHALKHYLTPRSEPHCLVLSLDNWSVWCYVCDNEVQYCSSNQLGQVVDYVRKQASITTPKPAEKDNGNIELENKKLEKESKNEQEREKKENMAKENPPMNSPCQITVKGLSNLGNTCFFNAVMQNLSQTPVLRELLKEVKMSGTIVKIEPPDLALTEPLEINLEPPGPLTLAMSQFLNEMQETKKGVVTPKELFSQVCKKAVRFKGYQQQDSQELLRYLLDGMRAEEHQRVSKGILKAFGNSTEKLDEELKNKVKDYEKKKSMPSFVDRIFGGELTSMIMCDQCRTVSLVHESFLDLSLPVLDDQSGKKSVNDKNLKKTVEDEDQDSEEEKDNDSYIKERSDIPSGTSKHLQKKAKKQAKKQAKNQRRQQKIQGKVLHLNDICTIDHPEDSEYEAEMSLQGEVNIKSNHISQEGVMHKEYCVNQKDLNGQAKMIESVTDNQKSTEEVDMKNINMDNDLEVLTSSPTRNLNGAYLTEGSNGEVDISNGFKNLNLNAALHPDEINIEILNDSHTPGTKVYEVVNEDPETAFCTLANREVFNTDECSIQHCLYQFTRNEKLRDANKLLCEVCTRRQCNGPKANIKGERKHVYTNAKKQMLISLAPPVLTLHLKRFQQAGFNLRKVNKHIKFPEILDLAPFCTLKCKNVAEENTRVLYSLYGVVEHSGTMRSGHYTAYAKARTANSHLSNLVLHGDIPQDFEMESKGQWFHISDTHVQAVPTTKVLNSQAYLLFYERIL
In short: as §1

| Compound | log2 ratio of Biotin-Ahx-Ub-VS probe labelling [1] | log2 ratio of Biotin-Ahx-Ub-VS probe labelling [2] | log2 ratio of Biotin-Ahx-Ub-VS probe labelling [3] | log2 ratio of Biotin-Ahx-Ub-VS probe labelling [4] | log2 ratio of Biotin-Ahx-Ub-VS probe labelling [5] | log2 ratio of Biotin-Ahx-Ub-VS probe labelling [6] | log2 ratio of Biotin-Ahx-Ub-VS probe labelling [7] | log2 ratio of Biotin-Ahx-Ub-VS probe labelling [8] | log2 ratio of Biotin-Ahx-Ub-VS probe labelling [9] | log2 ratio of Biotin-Ahx-Ub-VS probe labelling [10] |
| --- | --- | --- | --- | --- | --- | --- | --- | --- | --- | --- |
| CN(CCC(O)c1ccc(Br)cc1)C(=O)CCl (stereo not given) | -0.0417 | -1.37 (active) | 0.169 | -0.221 | -1.61 (active) | -0.26 | -0.331 | -0.142 | -0.337 | 0.00689 |
| Cl.Cn1ncc2c1CCCC2NC(=O)CCl (stereo not given) | -0.272 | -2.04 (active) | 0.261 | 0.0323 | -1.71 (active) | 0.241 | -0.145 | -0.078 | -0.335 | -0.096 |
| Cl.O=C(CCl)N1CCC(Cc2nccs2)C1 (stereo not given) | -0.205 | -0.436 | -0.0505 | -0.315 | -1.01 (active) | -0.0765 | -0.293 | 0.0972 | -0.249 | 0.355 |
| Cc1conc1C1CN(C(=O)CCl)C1 | -0.688 | -1.6 (active) | -0.125 | -0.499 | -2.04 (active) | -0.637 | -0.912 | -0.254 | -1.15 (active) | -0.0913 |
| O=C(CCl)NC1CCOc2ccccc21 (stereo not given) | -0.54 | -2.14 (active) | -0.152 | -0.0224 | -1.84 (active) | -0.57 | -1.08 (active) | -0.255 | -0.851 | -0.325 |
| O=C(CCl)N1CCCCCC1c1ncon1 (stereo not given) | -0.149 | -0.512 | -0.173 | -0.174 | -1.82 (active) | 0.279 | -0.229 | -0.0372 | -0.142 | -0.0478 |
| O=C(CCl)N1CCCN(C(=O)c2ccc(Cl)cc2)CC1 | -0.316 | -0.767 | 0.0935 | -0.253 | -1.68 (active) | 0.267 | -0.389 | 0.0223 | -0.429 | -0.13 |
| O=C(CCl)N1CCC(c2nc3ccccc3o2)CC1 | -0.508 | -0.632 | -0.0832 | -0.495 | -1.65 (active) | 0.054 | -0.349 | -0.114 | -0.214 | 0.149 |
| O=C(CCl)N1CCN(c2nc3ccccc3o2)CC1 | -0.147 | -0.25 | 0.299 | -0.247 | -1.49 (active) | -0.125 | -0.319 | -0.131 | -0.407 | -0.379 |
| Cl.O=C(CCl)N1CCN(Cc2ccccc2)CC1 | -0.117 | -0.1 | -0.0463 | -0.259 | -0.902 | 0.47 | -0.282 | -0.119 | -0.171 | -0.587 |
| O=C(CCl)N1CCOCCC1c1ccccc1 (stereo not given) | -0.163 | -0.354 | -0.148 | 0.00247 | -1.93 (active) | 0.325 | -0.0371 | -0.182 | 0.0371 | -0.424 |
| Cc1ccc(N(C(=O)CCl)C2C=CS(=O)(=O)C2)cc1 (stereo not given) | 0.181 | -0.0624 | 0.0782 | -0.0467 | -1.28 (active) | 0.419 | -0.13 | -0.0181 | -0.145 | 0.19 |
| O=C(CCl)N1CCC(c2noc3cc(F)ccc23)CC1 | -0.0328 | -0.608 | -0.0836 | -0.139 | -0.799 | 0.208 | -0.186 | -0.264 | -0.468 | -0.65 |
| Cc1ccc(N(CCC#N)C(=O)CCl)cc1C | -0.133 | -1.99 (active) | 0.0257 | -0.41 | -1.31 (active) | 0.292 | -0.157 | -0.00551 | -0.234 | -0.0509 |
| Cc1c(NC(=O)CCl)c(=O)n(-c2ccccc2)n1C | -0.0267 | -0.0828 | 0.192 | -0.0588 | -1.04 (active) | 0.0974 | -0.143 | -0.099 | -0.102 | -0.462 |
